Consider 2 compounds from ChEMBL document CHEMBL2218924, “A broad activity screen in support of a chemogenomic map for kinase signalling research and drug discovery” (Biochem J, 2013).

The target of assay [1] is Death-associated protein kinase 1 (Homo sapiens) (UniProt P53355). Particulars: at 10 µM.
In assay [2] the target is Death-associated protein kinase 2 (Homo sapiens) (UniProt Q9UIK4). To be noted: at 1 µM.
Assay [3] shares this target. Particulars: at 10 µM.
Assay [4] concerns the target T1, Serine/threonine-protein kinase DCLK2 (Homo sapiens) (UniProt Q8N568).
T1 sequence (whole entry): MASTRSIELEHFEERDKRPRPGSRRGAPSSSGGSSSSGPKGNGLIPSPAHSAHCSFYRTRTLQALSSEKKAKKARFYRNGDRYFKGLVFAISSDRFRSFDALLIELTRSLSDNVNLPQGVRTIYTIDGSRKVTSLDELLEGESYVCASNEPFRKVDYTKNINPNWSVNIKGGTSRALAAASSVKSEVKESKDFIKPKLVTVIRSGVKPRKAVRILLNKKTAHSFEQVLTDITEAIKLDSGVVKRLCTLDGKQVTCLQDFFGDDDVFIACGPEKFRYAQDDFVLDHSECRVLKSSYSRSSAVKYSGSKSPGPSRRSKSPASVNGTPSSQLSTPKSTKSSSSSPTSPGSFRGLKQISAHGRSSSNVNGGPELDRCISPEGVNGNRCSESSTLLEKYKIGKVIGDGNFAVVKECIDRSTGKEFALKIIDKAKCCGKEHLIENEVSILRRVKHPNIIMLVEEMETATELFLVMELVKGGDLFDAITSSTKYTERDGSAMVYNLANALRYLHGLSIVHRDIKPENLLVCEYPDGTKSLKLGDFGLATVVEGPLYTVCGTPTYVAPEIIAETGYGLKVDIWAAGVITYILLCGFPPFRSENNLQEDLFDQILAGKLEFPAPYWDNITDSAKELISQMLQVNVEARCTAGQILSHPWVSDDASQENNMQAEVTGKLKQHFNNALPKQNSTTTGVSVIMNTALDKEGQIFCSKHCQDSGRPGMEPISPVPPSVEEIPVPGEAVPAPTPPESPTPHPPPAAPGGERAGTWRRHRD
Particulars: at 1 µM.

Assay [5] deals with T1, Serine/threonine-protein kinase DCLK2 (Homo sapiens). To be noted: at 10 µM.
For assay [6], the target named is T2, Discoidin domain-containing receptor 2 (Homo sapiens) (UniProt Q16832).
T2 sequence (whole entry): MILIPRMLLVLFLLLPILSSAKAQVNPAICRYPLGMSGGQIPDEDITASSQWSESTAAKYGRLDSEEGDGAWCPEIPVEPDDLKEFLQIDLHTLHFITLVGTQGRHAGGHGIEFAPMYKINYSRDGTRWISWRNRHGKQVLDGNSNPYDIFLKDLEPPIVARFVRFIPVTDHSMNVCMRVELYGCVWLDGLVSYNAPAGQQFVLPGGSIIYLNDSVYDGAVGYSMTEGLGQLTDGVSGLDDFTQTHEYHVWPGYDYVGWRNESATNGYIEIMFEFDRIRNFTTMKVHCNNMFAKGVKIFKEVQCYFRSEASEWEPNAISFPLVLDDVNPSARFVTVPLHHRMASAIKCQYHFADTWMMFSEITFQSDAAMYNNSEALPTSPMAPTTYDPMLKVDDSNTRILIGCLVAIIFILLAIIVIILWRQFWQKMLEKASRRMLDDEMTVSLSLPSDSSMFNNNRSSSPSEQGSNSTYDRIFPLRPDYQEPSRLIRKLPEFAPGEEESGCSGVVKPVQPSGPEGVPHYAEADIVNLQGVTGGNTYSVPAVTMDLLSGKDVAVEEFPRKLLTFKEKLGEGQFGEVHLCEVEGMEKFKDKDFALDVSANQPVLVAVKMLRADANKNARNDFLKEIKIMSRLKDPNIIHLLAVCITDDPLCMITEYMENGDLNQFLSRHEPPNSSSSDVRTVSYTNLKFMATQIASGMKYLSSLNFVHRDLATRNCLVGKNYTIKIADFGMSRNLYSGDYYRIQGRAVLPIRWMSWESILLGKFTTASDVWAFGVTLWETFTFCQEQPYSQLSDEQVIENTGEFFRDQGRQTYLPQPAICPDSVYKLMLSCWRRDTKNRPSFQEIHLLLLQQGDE
Particulars: at 1 µM.

The target in assay [7] is T2, Discoidin domain-containing receptor 2 (Homo sapiens). Particulars: at 10 µM.
The target of assay [8] is T3, Myotonin-protein kinase (Homo sapiens) (UniProt Q09013).
T3 sequence (whole entry): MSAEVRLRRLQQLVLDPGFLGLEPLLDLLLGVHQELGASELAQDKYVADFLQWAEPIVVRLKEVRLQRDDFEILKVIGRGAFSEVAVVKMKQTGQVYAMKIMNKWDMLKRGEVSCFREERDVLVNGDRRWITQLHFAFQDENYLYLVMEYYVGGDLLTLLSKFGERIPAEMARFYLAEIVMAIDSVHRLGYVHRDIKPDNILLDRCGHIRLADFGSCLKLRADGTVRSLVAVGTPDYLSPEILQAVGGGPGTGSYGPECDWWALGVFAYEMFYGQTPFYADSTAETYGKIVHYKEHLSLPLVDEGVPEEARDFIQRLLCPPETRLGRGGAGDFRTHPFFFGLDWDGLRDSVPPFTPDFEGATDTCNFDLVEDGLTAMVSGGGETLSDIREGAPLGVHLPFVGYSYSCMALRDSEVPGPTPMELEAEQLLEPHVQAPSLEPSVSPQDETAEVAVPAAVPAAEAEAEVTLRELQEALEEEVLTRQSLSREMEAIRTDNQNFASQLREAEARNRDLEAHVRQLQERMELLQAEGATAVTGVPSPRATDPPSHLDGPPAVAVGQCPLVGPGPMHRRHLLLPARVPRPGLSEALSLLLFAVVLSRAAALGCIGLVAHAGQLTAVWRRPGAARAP
Particulars: at 1 µM.

The target in assay [9] is T3, Myotonin-protein kinase (Homo sapiens). To be noted: at 10 µM.
In assay [10] the target is T4, Serine/threonine-protein kinase 17A (Homo sapiens) (UniProt Q9UEE5).
T4 sequence (whole entry): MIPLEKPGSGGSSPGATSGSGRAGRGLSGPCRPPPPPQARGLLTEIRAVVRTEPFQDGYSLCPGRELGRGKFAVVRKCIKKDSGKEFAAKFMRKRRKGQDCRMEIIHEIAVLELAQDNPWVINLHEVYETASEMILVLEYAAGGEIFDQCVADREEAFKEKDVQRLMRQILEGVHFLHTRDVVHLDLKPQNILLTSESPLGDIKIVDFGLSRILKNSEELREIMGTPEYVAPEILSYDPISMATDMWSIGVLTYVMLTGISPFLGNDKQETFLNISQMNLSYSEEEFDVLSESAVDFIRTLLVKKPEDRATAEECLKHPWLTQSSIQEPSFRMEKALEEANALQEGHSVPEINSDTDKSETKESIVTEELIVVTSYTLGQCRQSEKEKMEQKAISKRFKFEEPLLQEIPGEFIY
To be noted: at 1 µM.

The target of assay [11] is T4, Serine/threonine-protein kinase 17A (Homo sapiens). Particulars: at 10 µM.
The target of assay [12] is T5, Dual specificity tyrosine-phosphorylation-regulated kinase 2 (Homo sapiens) (UniProt Q92630).
T5 sequence (whole entry): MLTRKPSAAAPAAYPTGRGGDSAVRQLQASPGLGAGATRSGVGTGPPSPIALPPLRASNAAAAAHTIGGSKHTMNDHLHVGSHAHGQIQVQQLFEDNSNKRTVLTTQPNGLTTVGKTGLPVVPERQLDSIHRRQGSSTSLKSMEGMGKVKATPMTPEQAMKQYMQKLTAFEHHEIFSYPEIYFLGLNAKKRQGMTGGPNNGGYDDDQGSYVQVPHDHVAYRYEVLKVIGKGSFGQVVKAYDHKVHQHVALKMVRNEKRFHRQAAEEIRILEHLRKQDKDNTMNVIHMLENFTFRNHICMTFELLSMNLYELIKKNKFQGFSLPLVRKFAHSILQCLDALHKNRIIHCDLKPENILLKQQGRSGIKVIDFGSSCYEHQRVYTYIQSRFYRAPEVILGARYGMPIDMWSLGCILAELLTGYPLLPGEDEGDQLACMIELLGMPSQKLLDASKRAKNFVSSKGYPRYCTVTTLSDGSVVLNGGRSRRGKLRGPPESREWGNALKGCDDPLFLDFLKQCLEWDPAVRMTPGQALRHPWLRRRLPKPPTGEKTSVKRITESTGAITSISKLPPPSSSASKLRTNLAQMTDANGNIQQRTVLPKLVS
Particulars: at 1 µM.

Assay [13] has as its target T5, Dual specificity tyrosine-phosphorylation-regulated kinase 2 (Homo sapiens). To be noted: at 10 µM.
The target in assay [14] is Epidermal growth factor receptor (Homo sapiens) (UniProt P00533). Particulars: at 1 µM.
Assay [15] has the same target. To be noted: at 10 µM.
The target in assay [16] is T6, Ephrin type-A receptor 1 (Homo sapiens) (UniProt P21709).
T6 sequence (whole entry): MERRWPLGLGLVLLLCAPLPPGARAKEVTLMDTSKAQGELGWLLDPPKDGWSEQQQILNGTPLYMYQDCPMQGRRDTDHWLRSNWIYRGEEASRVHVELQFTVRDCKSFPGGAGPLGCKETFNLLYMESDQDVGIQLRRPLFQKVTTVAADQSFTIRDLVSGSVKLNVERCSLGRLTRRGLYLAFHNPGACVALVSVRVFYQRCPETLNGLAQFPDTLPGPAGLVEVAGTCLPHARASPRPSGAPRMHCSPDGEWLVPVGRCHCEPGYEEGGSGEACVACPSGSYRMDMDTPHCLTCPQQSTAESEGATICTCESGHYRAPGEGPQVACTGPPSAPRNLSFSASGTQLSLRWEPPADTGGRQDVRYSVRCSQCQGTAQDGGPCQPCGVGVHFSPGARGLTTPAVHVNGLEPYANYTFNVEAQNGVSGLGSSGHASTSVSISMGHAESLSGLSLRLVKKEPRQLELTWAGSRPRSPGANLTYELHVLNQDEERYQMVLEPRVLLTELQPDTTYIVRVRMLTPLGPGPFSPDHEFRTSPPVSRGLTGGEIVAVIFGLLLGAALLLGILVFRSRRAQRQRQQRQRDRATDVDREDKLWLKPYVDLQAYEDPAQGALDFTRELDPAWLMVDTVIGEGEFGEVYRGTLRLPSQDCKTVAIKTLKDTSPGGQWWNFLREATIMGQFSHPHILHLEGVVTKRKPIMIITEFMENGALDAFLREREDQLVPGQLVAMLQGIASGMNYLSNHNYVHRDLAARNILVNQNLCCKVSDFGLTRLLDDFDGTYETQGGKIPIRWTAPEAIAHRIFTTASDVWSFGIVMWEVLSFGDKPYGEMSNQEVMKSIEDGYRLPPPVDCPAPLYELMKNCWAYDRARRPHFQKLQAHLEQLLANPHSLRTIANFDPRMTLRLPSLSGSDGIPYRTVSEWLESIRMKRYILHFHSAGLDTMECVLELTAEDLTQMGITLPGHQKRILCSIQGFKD
Particulars: at 1 µM.

For assay [17], the target named is T6, Ephrin type-A receptor 1 (Homo sapiens). To be noted: at 10 µM.
For assay [18], the target named is Ephrin type-A receptor 2 (Homo sapiens) (UniProt P29317). To be noted: at 1 µM.
The target is the same in assay [19]. To be noted: at 10 µM.
The target of assay [20] is T7, Ephrin type-A receptor 3 (Homo sapiens) (UniProt P29320).
T7 sequence (whole entry): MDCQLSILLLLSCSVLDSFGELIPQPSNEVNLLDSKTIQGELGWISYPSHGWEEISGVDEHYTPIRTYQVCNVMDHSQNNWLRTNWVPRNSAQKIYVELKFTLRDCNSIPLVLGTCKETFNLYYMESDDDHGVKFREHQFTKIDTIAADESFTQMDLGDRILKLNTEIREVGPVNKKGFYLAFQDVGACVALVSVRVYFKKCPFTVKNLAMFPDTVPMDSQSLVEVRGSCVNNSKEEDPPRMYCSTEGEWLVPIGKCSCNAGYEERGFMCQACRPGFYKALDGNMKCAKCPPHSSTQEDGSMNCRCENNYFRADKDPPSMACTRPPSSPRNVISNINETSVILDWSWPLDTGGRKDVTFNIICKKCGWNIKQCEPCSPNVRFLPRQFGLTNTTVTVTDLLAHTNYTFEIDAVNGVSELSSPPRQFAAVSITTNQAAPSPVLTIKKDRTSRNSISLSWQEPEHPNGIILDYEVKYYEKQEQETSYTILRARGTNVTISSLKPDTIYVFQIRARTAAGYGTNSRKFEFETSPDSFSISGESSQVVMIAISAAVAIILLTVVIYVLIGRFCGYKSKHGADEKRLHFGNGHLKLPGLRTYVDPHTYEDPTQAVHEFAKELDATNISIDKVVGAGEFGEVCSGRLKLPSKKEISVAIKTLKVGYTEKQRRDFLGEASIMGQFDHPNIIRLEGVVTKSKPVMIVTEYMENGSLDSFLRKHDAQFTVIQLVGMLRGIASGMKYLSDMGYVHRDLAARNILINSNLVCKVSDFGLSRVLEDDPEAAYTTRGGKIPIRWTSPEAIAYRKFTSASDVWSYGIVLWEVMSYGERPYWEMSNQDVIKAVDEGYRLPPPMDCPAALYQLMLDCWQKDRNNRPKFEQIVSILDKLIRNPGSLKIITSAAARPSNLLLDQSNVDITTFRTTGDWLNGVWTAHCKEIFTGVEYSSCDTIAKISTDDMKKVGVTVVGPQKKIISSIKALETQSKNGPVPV
To be noted: at 1 µM.

Each structure is given as a SMILES string.

Chain of Ephrin type-A receptor 2 (Homo sapiens) (P29317 whole entry): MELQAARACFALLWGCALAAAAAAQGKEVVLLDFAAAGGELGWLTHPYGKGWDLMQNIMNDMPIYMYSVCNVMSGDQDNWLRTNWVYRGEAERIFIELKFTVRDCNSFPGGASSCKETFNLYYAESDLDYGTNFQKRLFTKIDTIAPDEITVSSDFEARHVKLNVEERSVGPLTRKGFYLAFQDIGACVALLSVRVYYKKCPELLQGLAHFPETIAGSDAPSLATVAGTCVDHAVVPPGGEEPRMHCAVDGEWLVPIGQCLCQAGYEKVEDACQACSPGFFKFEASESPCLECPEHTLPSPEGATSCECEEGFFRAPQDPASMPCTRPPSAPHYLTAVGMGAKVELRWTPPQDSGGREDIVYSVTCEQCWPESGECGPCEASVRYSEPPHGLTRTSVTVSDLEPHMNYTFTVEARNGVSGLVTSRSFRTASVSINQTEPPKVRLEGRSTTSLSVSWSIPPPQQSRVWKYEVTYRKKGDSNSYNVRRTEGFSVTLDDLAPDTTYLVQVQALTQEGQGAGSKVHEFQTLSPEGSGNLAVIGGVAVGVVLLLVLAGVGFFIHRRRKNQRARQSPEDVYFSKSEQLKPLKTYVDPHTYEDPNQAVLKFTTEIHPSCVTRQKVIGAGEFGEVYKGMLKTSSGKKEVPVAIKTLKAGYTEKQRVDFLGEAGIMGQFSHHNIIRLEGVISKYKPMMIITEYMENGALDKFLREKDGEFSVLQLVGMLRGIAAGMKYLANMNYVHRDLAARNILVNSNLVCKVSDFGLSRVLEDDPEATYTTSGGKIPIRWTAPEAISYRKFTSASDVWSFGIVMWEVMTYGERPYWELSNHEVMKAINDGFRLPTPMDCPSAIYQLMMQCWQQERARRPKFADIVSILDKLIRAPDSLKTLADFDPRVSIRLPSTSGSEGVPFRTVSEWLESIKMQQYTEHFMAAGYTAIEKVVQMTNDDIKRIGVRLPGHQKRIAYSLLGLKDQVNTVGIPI
Chain of Death-associated protein kinase 2 (Homo sapiens) (Q9UIK4 whole entry, looked up): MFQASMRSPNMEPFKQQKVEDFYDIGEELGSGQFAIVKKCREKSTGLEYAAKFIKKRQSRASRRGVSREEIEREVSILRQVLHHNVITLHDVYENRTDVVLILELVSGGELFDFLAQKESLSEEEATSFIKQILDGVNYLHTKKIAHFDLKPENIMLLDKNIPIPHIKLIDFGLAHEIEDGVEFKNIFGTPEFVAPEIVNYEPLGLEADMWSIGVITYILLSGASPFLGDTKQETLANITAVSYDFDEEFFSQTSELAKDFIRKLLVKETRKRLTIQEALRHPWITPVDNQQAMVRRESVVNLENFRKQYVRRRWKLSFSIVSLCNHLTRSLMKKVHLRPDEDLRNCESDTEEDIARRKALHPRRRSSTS
Chain of Death-associated protein kinase 1 (Homo sapiens) (P53355 whole entry, looked up): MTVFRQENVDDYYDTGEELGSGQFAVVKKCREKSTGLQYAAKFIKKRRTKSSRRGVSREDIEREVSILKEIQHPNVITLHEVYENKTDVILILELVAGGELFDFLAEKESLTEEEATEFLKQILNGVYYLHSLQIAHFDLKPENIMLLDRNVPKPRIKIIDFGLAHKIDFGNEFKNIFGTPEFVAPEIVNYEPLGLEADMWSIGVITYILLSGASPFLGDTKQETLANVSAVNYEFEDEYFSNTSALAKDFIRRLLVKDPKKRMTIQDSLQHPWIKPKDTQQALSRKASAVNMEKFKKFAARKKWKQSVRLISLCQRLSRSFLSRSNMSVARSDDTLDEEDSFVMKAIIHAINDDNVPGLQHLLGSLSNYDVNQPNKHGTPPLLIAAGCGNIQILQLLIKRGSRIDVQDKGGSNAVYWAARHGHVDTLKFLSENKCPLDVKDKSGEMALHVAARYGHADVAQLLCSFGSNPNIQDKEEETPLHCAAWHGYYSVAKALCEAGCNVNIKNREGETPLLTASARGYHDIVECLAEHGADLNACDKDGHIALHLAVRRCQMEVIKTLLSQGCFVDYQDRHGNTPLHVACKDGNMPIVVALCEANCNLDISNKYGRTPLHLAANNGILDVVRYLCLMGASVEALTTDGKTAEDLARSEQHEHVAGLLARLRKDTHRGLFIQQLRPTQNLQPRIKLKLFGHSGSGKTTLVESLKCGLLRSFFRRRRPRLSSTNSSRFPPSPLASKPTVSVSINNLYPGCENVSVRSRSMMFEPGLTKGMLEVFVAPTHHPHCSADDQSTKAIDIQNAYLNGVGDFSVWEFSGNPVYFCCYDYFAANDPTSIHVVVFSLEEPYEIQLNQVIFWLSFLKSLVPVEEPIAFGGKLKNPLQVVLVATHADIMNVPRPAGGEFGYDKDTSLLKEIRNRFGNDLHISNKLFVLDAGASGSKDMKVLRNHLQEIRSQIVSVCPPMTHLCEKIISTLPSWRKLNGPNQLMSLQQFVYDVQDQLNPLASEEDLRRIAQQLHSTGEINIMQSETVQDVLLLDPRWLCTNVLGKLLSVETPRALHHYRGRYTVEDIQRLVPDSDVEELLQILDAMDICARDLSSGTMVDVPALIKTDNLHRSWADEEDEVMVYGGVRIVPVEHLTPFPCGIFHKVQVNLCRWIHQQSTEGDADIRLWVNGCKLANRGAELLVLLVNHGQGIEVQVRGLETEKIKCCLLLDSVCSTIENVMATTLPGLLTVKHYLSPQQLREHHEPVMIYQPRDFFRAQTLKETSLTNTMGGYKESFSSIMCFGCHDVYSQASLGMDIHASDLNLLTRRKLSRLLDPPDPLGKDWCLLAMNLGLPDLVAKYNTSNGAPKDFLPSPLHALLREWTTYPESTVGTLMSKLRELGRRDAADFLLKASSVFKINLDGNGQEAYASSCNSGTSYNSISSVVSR
Chain of Epidermal growth factor receptor (Homo sapiens) (P00533 whole entry): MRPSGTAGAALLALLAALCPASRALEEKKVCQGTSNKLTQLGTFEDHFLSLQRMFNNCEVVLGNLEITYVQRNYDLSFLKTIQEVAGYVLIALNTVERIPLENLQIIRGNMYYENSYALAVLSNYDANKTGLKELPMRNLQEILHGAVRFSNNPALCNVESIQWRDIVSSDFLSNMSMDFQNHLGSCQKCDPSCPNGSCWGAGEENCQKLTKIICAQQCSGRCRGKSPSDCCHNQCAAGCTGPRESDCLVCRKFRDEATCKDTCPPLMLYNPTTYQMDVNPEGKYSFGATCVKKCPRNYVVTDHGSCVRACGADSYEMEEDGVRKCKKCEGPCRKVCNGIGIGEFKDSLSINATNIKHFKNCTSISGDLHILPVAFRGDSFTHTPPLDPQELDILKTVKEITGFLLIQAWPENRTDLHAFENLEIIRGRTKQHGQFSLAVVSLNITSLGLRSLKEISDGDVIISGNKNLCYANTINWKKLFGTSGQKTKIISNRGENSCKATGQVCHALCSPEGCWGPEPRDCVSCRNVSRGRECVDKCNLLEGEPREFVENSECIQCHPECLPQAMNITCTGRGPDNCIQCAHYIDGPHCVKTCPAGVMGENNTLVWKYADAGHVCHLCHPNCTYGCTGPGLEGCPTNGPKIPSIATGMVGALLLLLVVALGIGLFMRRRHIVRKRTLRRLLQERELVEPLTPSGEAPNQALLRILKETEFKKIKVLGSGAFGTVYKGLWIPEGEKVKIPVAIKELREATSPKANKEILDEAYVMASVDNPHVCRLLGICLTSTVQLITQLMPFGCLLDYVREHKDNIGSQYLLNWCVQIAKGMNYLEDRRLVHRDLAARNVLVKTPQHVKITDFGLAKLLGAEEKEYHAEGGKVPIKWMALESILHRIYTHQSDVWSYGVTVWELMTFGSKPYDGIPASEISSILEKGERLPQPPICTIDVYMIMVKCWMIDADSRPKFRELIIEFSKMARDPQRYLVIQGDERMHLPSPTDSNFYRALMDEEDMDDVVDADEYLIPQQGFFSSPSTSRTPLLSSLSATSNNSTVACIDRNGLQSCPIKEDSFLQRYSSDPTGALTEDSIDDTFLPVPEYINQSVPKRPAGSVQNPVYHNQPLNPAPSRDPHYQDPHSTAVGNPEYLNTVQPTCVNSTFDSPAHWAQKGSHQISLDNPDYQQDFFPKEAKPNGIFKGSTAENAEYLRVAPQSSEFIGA

Consider `CCOc1cc2ncnc(Nc3cccc(Br)c3)c2cc1OCC`, for which the residual activity (usually the signal under treatment as a percentage of the control signal) in [1] came out at 85%; in assay [2] it was 105%; in [3] it was 102%; in assay [4], 84%; in [5], 66%; in assay [6] it was 93%. Moreover, the residual activity amounted to 66% in [7]; 109% in assay [8]; 135% in assay [9]; 113% in assay [10]; 60% in assay [11]; 92% in assay [12]. The residual activity in assay [13] was 58%; in [14], -5%; in assay [15], -4%; in assay [16] it was 32%; in [17], 4%; in assay [18], 85%. The residual activity in [19] came out at 18%; in assay [20] it was 81%.

`CNc1cc2c(Nc3cccc(Br)c3)ncnc2cn1`: the residual activity in [1] amounted to 60%; in [2], 86%; in assay [3], 69%; in assay [4], 121%; in assay [5], 97%; in [6], 84%. In addition, the residual activity in assay [7] worked out at 68%; in [8], 107%; in [9] it was 113%; in [10] it was 64%; in [11] it was 11%; in assay [12], 90%. Also, the residual activity was determined as 86% in assay [13]; 72% in assay [16]; 59% in [17]; 94% in assay [18]; 75% in assay [19]; 93% in assay [20].
